In PubChem BioAssay AID1007 (NMMLSC, 2008):
Out of some 190,000 compounds screened, about 80 (0.04%) were called active. No stated cut-off is given here; in the data, active means inhibition above about 40%. A selection follows.

biological target: Bcl-2-like protein 1 (Homo sapiens) (UniProt Q07817); experiment: Bcl-XL/Bim peptide interaction blockers – biochemical, multiplexed, bead flow cytometry, human Bcl-XL, primary screen (AID 1007); conditions: Bim peptide-Bcl-XL binding, fluorescence, at 10 µM, stronger effect = higher value
Sequence (Q07817 whole entry, looked up): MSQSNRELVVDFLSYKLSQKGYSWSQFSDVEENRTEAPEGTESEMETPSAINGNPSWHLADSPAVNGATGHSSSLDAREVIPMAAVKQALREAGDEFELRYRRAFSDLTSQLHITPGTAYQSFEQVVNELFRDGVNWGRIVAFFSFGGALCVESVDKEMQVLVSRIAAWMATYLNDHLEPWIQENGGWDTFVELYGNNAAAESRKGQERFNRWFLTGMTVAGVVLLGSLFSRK

inhibition, inactive:
Cc1cc(C)c[n+](-c2nc3ccccc3nc2[N-]S(=O)(=O)c2cccs2)c1 -3%
O=C(Nc1cccc(C(F)(F)F)c1)c1ccc(N2CCNCC2)c([N+](=O)[O-])c1 0%
O=C(NCc1cccs1)C1CCN(S(=O)(=O)c2ccc(Cl)cc2)CC1 0%
CCN(CC(=O)NC(=O)NCc1ccccc1)Cc1nc2ccccc2c(=O)[nH]1 1%
C/C(=N/OC(=O)c1c(-c2c(F)cccc2Cl)noc1C)c1cnccn1 -3%
Cc1ccc(-c2nn(-c3cccc(F)c3)cc2CNCCc2ccncc2)o1 -2%
O=C(CSc1ccccc1F)NC1CCS(=O)(=O)C1 (stereo unspecified) 0%
O=C1COc2ccc(C(=O)COC(=O)c3cccnc3Cl)cc2N1 -3%
O=C(CCS(=O)(=O)Cc1ccccc1)Nc1ccc2c(c1)OCCO2 0%
NC1=NC2(CCCCC2)N(c2ccc(F)cc2F)C(N)=N1 -6%
COc1ccc2ccccc2c1CNc1nnnn1C 1%
CC(C)(C)NC(=O)COC(=O)c1cc(Br)ccc1Cl -9%
O=C(OCC(=O)N1CCOCC1)c1ccc(N2CCOCC2)c([N+](=O)[O-])c1 1%
Cc1nc(-c2ccc(Cl)cc2)sc1C(=O)CBr 0%
Cc1cccc(NC(=O)c2cccc(C(F)(F)F)c2)c1 -3%
CC[N+]1(CC)CC2=Cc3ccccc3CC2C1 (stereo unspecified) -4%
CNC(=O)NC(=O)C(OC(=O)c1cccc(S(=O)(=O)N2CCCCC2)c1)c1ccccc1 (stereo unspecified) -4%
CCCn1c(NC(=O)C23CC4CC(CC(O)(C4)C2)C3)nc2ccccc21 -2%
Cc1cc(C)n(CCNCc2c(C(=O)N3C[C@@H](C)O[C@@H](C)C3)nc3ccc(Cl)cn23)n1 -1%
O=C(N/N=C/c1ccccc1O)/C(=C/c1ccccc1)CCO -10%
CCOc1ccc(CCN2C(=O)c3cccnc3C2=O)cc1OCC 0%
CC(=O)c1c(Nc2ccccc2)sc(C(=O)c2ccccc2)c1C -6%
COc1ccc2nc(Nc3nc(-c4ccncc4)cs3)sc2c1 -1%
Cc1ccc(-c2c(C)n([O-])c3c([n+]2=O)CCC3)cc1 -3%
O=C(CO/N=C/c1ccccc1OC(F)F)NC1CCCC1 1%
Cc1ccccc1N(C(=O)Cc1cccs1)C(C(=O)NC1CCCCC1)c1cn(C)nc1C (stereo unspecified) -5%
Cc1cc(NC(=O)CSc2nccn2-c2ccc([N+](=O)[O-])cc2)no1 -15%
Cc1nnc(SCC(=O)NNC(=O)c2ccc(Cl)cc2)n1CC1CCCO1 (stereo unspecified) -6%
Cc1ccc(N(C(=O)Cc2cccs2)C(C(=O)NCC2CCCO2)c2ccncc2)cc1 (stereo unspecified) 2%
Cc1cccc(N2CCN(c3ccc(C(N)=O)cc3[N+](=O)[O-])CC2)c1C 0%
CCOc1ncccc1C(=O)N(CC)CC(=O)Nc1ccc(NC(C)=O)cc1 -9%
CN(c1ccccc1)S(=O)(=O)c1cc(C(=O)Nc2nc3ccccc3[nH]2)ccc1Cl 8%
COC(=O)CN1C(=S)N(c2ccccc2)C(=O)C1CC(=O)Nc1ccc(Cl)cc1 (stereo unspecified) -5%
N#C/C(=C(/O)COC(=O)COc1ccc(Cl)cc1)c1nc2ccccc2[nH]1 -11%
COCCCNC(=S)NCCNc1nc2cc(C)c(C)cc2cc1C#N -1%
S=C(NCC1CCCO1)N1CCN(c2ccc(Cl)c(Cl)c2)CC1 (stereo unspecified) -1%
CCn1cnc2scc(-c3ccc(C)c(C)c3)c2c1=O 0%
CC(C)Oc1ccc(CCc2nnc(SCC(=O)O)n2-c2ccccc2)cc1 -5%
COc1ccccc1OCC(=O)OCn1c(SC)nnc(C)c1=O -7%
N=C1/C(=C/c2cccn2-c2cccc([N+](=O)[O-])c2)C(=O)N=C2SC=CN12 -5%
Cc1c(C(=O)NCCN2C(=O)S/C(=C\c3cccs3)C2=O)cccc1[N+](=O)[O-] -6%
CCCn1nc(NS(=O)(=O)c2ccccc2)c2cc3cc(C)ccc3nc21 0%
Cc1ccc(NC(=O)CSc2nc(CSc3ccc(C)cc3)cc(=O)[nH]2)cc1 -1%
CN(C)C(CNC(=O)Cc1ccc([N+](=O)[O-])cc1)c1ccccc1 (stereo unspecified) -1%
S=c1[nH]nc(-c2cccs2)n1/N=C/c1cccs1 1%
FC(F)(F)c1cccc(Cc2noc(CN3CCC(N4CCCCC4)CC3)n2)c1 0%
COc1ccc(C/C(C)=N/NC(=O)c2ccncc2)cc1 -3%
Cc1ccc(N(C(=O)c2ccc(S(=O)(=O)N(C)C)cc2)C2C=CS(=O)(=O)C2)cc1 (stereo unspecified) 0%
Cc1ccc(C(=O)/C=C/Nc2ccc(S(=O)(=O)Nc3onc(C)c3C)cc2)cc1 -1%
O=C(CNCc1ccc(Cl)cc1)Nc1cccc(C(=O)O)c1 -5%
CNS(=O)(=O)c1ccc(NC(=O)C2CC(=O)N(c3ccc(Cl)cc3)C2)cc1 (stereo unspecified) -2%
CC(=O)Nc1ccc(NC(=O)C(C)n2c3ccccc3c3nc(=O)cc(C)n32)cc1 (stereo unspecified) 0%
O=C(O)c1cccc(NC(=S)N/N=C/c2c[nH]c3ccccc23)c1 -4%
CCOC(=O)CN1C(=O)N[C@@H](c2ccc(Br)cc2)C(C(C)=O)=C1C -2%
COc1ccc(C(C(=O)NC2CCCCC2)N(C(=O)Cc2c[nH]c3ccccc23)c2ccccc2)cc1OC (stereo unspecified) 10%
COc1cc(CN(C)Cc2nc3cc(C(F)(F)F)ccc3c(=O)[nH]2)ccc1OC(F)F 0%
COCCN(CCOC)S(=O)(=O)c1ccc(/C(O)=C(\C#N)c2nc3ccccc3[nH]2)cc1 -3%
O=C(NCc1ccccc1Cl)C1CCCO1 (stereo unspecified) 2%
O=C(O)c1ccccc1-c1ccccc1C(=O)NCc1cccnc1 -2%
Cc1ccccc1-n1nc(SCC(=O)O)sc1=S 2%
COc1ccc(-c2[nH]ncc2CN(C)Cc2cc(C)[nH]n2)c(F)c1 -3%
CCOCCCNC(=S)N1CCC(NC(=O)C2CCCCC2)CC1 -3%
CNC(=S)N/N=C/c1cn(Cc2ccc(C)cc2)c2ccccc12 -5%
COc1ccc(C(=O)C2CCCN(C(=O)c3cc4nc(C)cc(C)n4n3)C2)cc1F (stereo unspecified) -2%
CC(C)NC(=O)C(=O)NCCCOC(C)C -6%
NC(=S)N/N=C/c1coc2cc(Cl)ccc2c1=O -5%
Cc1ccc(Nc2nnc(SCC(=O)c3cc4ccccc4o3)s2)cc1C -20%
COc1cc(NC(=S)N2CCCC(C)C2)c(OC)cc1Cl (stereo unspecified) -7%
CC(C)COP(=O)(c1ccc(N(C)C)cc1)C(Nc1ccccc1)c1cccnc1 (stereo unspecified) -15%
CC1CC(=S)Nc2ccccc2N1Cc1ccccc1 (stereo unspecified) -6%
CSc1ccccc1NC(=O)Cc1ccc(Br)cc1 -4%
CCCN(CC(=O)Nc1ccccc1C)C(=O)c1cc(=O)[nH]c2ccccc12 2%
Cc1cc(=O)oc2c1c(C)nn2-c1ccc(Cl)cc1 1%
COc1ccc(C(C)=O)cc1CSc1nc2nc(C)cc(C)n2n1 -2%
Cc1nc(S(=O)(=O)c2ccc(Br)cc2)nc2c1CCC2 0%
COc1cc(C(=O)N2C(=O)c3cccc(N)c3C2=O)cc(OC)c1OC -2%
Cc1ccc(C)c(OCC(=O)N2CCN(C(=O)c3ccco3)CC2)c1 -8%
COc1cc(C(=O)Nc2cc(C(F)(F)F)ccc2N2CCOCC2)ccc1O -6%
CCCn1nc(Oc2nc(NC(C)C)nc(N(C)C)n2)ccc1=O -2%
NS(=O)(=O)c1ccc(NC(=O)/C=C/c2ccccc2Cl)cc1 1%
NNC(=O)COc1ccc(C2SCCS2)cc1 0%
COc1ccc(-n2nnnc2SCC(=O)NCc2cccs2)cc1 1%
Cn1c(-c2ccc(F)cc2)cnc1SCC(=O)NNC(=O)Cc1ccccc1 0%
Cc1ccc(CC(=O)Nc2cccc(C#N)c2)cc1 -4%
C[C@H](NC(=O)c1ccccc1Cl)C(=O)OCCOc1cccc(Cl)c1 -14%
Cn1nnnc1NCc1ccc(Cl)c(Cl)c1 0%
COc1ccc(CNC(=O)C2CCN(S(C)(=O)=O)CC2)cc1 -3%
CC(Nc1ccccc1)c1cccnc1 (stereo unspecified) -2%
CCOC(=O)NC(=O)CSc1nnc(SCCC(=O)O)s1 -10%
O=C(Nc1ccccc1-c1ccccc1)c1cccs1 -3%
CC(C)(C)c1ccc(C(=O)NCc2nnc(SCC(=O)N3CCCc4ccccc43)n2-c2ccccc2)cc1 -8%
Cc1ccc(O)c(-c2cc(C(=O)NCc3ccccc3)[nH]n2)c1 -3%
C/C(N)=C(/C#N)C(=O)COC(=O)c1cc(-c2cccc(Br)c2)nc2ccccc12 -1%
CCOC(=O)N1CCN(C(=O)c2ccccc2N(Cc2ccccc2)S(=O)(=O)c2ccc(OC)cc2)CC1 0%
Cc1ccc(S(=O)(=O)/N=S(\C)C(C)C)cc1 (stereo unspecified) -3%
COc1ccccc1CNC(=O)CNC(=O)c1cn(-c2ccccc2OC)c(=O)c2ccccc12 -2%
CC(=O)OC(COc1ccc(F)cc1)Cn1cnc2ccccc21 (stereo unspecified) -4%
O=C(Nc1ccc(F)c([N+](=O)[O-])c1)C1CC(=O)N(Cc2ccccc2)C1 (stereo unspecified) 0%
Cc1ccnc2nc(C(=O)OCC(=O)N(CC(C)C)CC(C)C)nn12 -7%
Cc1ccc(OCC(=O)Nc2ccccc2Sc2ccc(Cl)cc2)c([N+](=O)[O-])n1 0%
O=C1N/C(=N\N=C\c2ccco2)SC1Cc1ccc(F)cc1 (stereo unspecified) -4%
CCNC(=O)NC(=O)C(C)OC(=O)C1CCN(S(=O)(=O)c2ccccc2F)CC1 (stereo unspecified) -2%
CN1CCN(/N=C2/C(=O)Nc3ccc([N+](=O)[O-])cc32)CC1 0%
COc1ccc(CN2CCC(c3nc4ccc(Cl)cc4[nH]3)CC2)cc1 0%
CC(=O)Nc1ccc(S(=O)(=O)N(C)c2ccc(OCC(=O)OCC(=O)N3CCCCC3)cc2)cc1 -3%
Cc1cc(C)cc(NC(=O)COC(=O)c2cc(C)oc2C)c1 -4%
O=C(CN1CCN(C/C=C/c2ccccc2)CC1)Nc1ccc(F)cc1F -1%
CN=C(c1ccccc1)c1c(C)cccc1C -9%
COc1cccc(OCCCN2CCCCCC2)c1 -1%
Cc1cc(O)ccc1NC1=CC(=O)CC(C)(C)C1 0%
C#CCNC(=O)C1=C[C@@H](c2ccccc2)[C@H](CCCO)[C@@H](OCC)O1 -1%
